# Measurements taken from publication PMC7819943, “Rice protein-binding microarrays: a tool to detect cis-acting elements near promoter regions in rice”.
# The full ranking holds about 35,000 sequences; the median of “fluorescence intensity (a.u.)” is about 10,000, and the highest 2% start at about 52,000. This excerpt belongs to a sample that is enriched for the highest values.
# Target: T1, OsWOX13 (Oryza sativa, UniProt Q5QMM3 1-267)
# T1 sequence: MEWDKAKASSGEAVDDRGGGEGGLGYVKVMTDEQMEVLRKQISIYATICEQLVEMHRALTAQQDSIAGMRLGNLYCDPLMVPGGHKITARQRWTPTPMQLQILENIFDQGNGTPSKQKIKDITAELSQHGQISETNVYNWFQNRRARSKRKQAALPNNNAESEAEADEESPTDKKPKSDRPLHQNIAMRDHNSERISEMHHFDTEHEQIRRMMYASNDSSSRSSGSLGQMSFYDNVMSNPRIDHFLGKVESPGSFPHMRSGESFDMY
# Assay: protein-binding microarray (RPBM); PBS, 2% BSA, 51.3 ng/ul salmon testes DNA, 50 uM zinc acetate, 200 nM TF, 25 C, 1 h; high values mean tight binding
# Conditions: protein: recombinant; tags: N-terminal polyhistidine and DsRed monomer fusion (pET32a); label: CyDye5-dUTP incorporated in the synthesized complementary strand; 3' TTTTT single-stranded linker to array surface; dsDNA, one strand shown
# Procedure, shortened: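 Transcription factors, each fused N-terminally to a polyhistidine tag and DsRed, were expressed in E. coli BL21-CodonPlus and purified on Ni–NTA. A custom Agilent array was made double-stranded by primer extension with Cy5-dUTP and blocked with 2% BSA. It was incubated with 200 nM protein in PBS, 2% BSA, salmon testes DNA and 50 µM zinc acetate at 25 °C for 1 h, then washed. The binding signal is per-feature fluorescence intensity (arbitrary units) read on an Axon 4000B scanner.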
row,Sequence,binding signal
1,AGTGATTAGTAGCAGCAGAAAGAGTGGAAGATTTAGAGGACGGAGTCACCTAGTGCAG,17800 fluorescence intensity (a.u.)
2,CTTATTAACATTTAATTTGGTTTCTTCCTTAATTTGTATCCGGAGTCACCTAGTGCAG,12600 fluorescence intensity (a.u.)
3,GTTTAATGATAAATCTAGTAATATTAATTTTACATGATTGCGGAGTCACCTAGTGCAG,25600 fluorescence intensity (a.u.)
4,ATTATTGATTTGATGAAACTAATTTAGTATTATAAATATTCGGAGTCACCTAGTGCAG,34600 fluorescence intensity (a.u.)
5,TCACATTCTTGCATGATTGAACACTCCCTTTCATCCCTCACGGAGTCACCTAGTGCAG,18900 fluorescence intensity (a.u.)
6,CTTAATTAGCATGAAACACAAGTAGTATATGATTACACCACGGAGTCACCTAGTGCAG,33100 fluorescence intensity (a.u.)
7,ATTCATTAATCTGTACTAATTGATATTGCTAAGCAGCTGCCGGAGTCACCTAGTGCAG,34200 fluorescence intensity (a.u.)
8,ACGTAATTATAATTATTTTATTGTGAGTTGTTTTATTACTCGGAGTCACCTAGTGCAG,26500 fluorescence intensity (a.u.)
9,TTGATTAGATGCGCTGTGTGGCTTCTTGTTCAGTGACAGGCGGAGTCACCTAGTGCAG,32400 fluorescence intensity (a.u.)
10,TAAACATCTGATTAGCTAAAAGTGTTTAATTAGATTTCCACGGAGTCACCTAGTGCAG,21800 fluorescence intensity (a.u.)
11,ACAAAACAAATTACAGATTCCGCCTGCAAATTATGAGACACGGAGTCACCTAGTGCAG,6510 fluorescence intensity (a.u.)
12,TAAAAGATTTGTATCACAAATTAGTCGCAATTTGTATAATCGGAGTCACCTAGTGCAG,9610 fluorescence intensity (a.u.)
13,TTGATATTCTTTATATGATTATATAGGATTGGTCTCCCTCCGGAGTCACCTAGTGCAG,3530 fluorescence intensity (a.u.)
14,AAACCCTTAATTGCTCATGATTTTGCCATTATAATATAGGCGGAGTCACCTAGTGCAG,44600 fluorescence intensity (a.u.)
15,TAGTAGATTGATTTCCTTAACCGAATATAGCAGGAATCCGCGGAGTCACCTAGTGCAG,52900 fluorescence intensity (a.u.)
16,TTATTTGCATTGATTTAATAGGGTTTACTCTTGCTTTGCACGGAGTCACCTAGTGCAG,7870 fluorescence intensity (a.u.)
17,CTTAAATTGATTTATTTTGGAACGGAGAGAGTAATATGCACGGAGTCACCTAGTGCAG,53500 fluorescence intensity (a.u.)
18,TTAATTATTTGAGCAAATTTAATGGGATGAGGGAATGATGCGGAGTCACCTAGTGCAG,24800 fluorescence intensity (a.u.)
19,CTGAAACTGATTGAACTTTTGTCCATTTTCAGATCGTGTACGGAGTCACCTAGTGCAG,49400 fluorescence intensity (a.u.)
20,GTTTATAATAATTAAAACTTAATTAATCACATGTTATTACCGGAGTCACCTAGTGCAG,22900 fluorescence intensity (a.u.)
21,TCTAATGATGATTGTAAGCCGTACAATTTACTAAAAGATACGGAGTCACCTAGTGCAG,15000 fluorescence intensity (a.u.)
22,TAAAATTTGGAACTGAAATTTCTAACATTTCGGGTCCATCCGGAGTCACCTAGTGCAG,4680 fluorescence intensity (a.u.)
23,TTTAGTAATTGGTAGAGCTCAAATTTCTAAATTTAACTTCCGGAGTCACCTAGTGCAG,6730 fluorescence intensity (a.u.)
24,GTGTTGTGATTCAATTAATTTGGCAGACACCAATTTGCTGCGGAGTCACCTAGTGCAG,23200 fluorescence intensity (a.u.)
25,ACTAATTTGGTATTATAACTGTTGCTAATTATTCTATAAACGGAGTCACCTAGTGCAG,21700 fluorescence intensity (a.u.)
26,GCTAATTGCAATTTTGGCCGTCCATAAAGAGCTTGCGGCCCGGAGTCACCTAGTGCAG,52900 fluorescence intensity (a.u.)
27,GAGCAGATGATTAGTGAAGGTGTAACCCCTAACATCGTTACGGAGTCACCTAGTGCAG,12900 fluorescence intensity (a.u.)
28,TCTAAATTAATCTTTAGTTCTTGACCGCAAAATATGAAGCCGGAGTCACCTAGTGCAG,14800 fluorescence intensity (a.u.)
29,TTATATTAATTGGCTATTAGATTAGCTATAGATAAATTGGCGGAGTCACCTAGTGCAG,60400 fluorescence intensity (a.u.)
30,AAATAACAAATTTGACTGTGAATATACGTATACTAGTTAGCGGAGTCACCTAGTGCAG,19300 fluorescence intensity (a.u.)
